This is a sample that favours compounds with a hit; in the whole collection about 1.4% have one here.
HSV replic up = enhancers of HSV replication in host cells, fold increase, host cell viability; actives 0.005% (n = 220,000); AID 1956, 2009; maximum fold increase; HSV replication augmentation in cells; in the data active = maximum fold increase above about 1.5; tested in PC3 cells
MIN6 prolif-1 = inducers of MIN6 beta-cell proliferation, primary screen, ATP luminescence, uHTS; MIN6 cells proliferation, ATPlite luminescence, 48 h; cells starved in 0.2% serum; 100% = growth in 10% serum; proliferation, % at 10 µM; actives 0.29% (n = 330,000);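 active = compounds whose signal lies at least 3.5 SD above the mean of all wells on their plate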
p-CIP stab down = p/CIP-EGFP fusion destabilizers, primary screen, fluorescence, F442A cells | AID 1984, 2009 | 16 h | actives 0.01% (n = 290,000) | decrease of EGFP signal, % at 10 µM;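 active = EGFP signal decrease of at least 30% at 10 µM or well 3 SD below plate mean, unless failing retest; inactive = the rest, including hits failing retest or dose response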
Target sequence (Q05BA5 1-1403): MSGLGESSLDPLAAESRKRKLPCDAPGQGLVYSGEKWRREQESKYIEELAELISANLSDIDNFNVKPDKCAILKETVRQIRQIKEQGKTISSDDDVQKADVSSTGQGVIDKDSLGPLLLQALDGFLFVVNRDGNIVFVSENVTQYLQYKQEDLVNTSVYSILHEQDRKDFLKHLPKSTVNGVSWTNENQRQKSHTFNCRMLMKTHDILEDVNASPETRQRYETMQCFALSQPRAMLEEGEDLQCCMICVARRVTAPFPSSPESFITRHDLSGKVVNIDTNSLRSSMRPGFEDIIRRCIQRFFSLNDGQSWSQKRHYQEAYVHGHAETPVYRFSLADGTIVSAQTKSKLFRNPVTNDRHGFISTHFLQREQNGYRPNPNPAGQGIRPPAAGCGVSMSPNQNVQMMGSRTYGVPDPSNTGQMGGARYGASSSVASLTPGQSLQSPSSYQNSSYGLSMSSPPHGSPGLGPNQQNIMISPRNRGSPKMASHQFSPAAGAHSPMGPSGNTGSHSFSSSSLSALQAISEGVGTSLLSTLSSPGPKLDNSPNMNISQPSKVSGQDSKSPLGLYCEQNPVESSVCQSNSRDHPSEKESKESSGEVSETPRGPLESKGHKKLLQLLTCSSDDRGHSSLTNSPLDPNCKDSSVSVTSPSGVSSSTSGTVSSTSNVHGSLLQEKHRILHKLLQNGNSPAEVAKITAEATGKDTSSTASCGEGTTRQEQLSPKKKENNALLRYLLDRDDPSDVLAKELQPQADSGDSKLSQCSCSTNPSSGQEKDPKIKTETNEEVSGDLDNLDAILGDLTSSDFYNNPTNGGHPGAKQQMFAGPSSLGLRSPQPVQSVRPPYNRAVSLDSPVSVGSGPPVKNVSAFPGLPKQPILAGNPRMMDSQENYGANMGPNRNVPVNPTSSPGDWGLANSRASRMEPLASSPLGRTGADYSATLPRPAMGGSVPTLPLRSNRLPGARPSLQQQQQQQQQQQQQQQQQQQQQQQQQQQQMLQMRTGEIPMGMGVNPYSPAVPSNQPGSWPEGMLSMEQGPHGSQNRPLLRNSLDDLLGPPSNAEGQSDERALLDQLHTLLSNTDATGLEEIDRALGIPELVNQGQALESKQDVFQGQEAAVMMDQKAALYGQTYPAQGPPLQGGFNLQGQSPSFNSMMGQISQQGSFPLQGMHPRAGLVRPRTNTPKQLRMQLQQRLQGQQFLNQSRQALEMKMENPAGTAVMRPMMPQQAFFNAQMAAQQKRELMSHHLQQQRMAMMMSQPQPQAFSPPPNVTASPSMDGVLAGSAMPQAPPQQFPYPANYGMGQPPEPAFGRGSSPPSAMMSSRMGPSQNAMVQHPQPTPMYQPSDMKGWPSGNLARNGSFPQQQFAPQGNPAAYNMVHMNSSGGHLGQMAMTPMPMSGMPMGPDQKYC
H9c2 protect = cardioprotection against H2O2-induced cell death, primary screen, uHTS, H9c2 cells, ATPLite luminescence; H9c2 cardiomyocytes, H2O2 injury protection, 2 h; protection from H2O2 cell death, % at 20 µM; actives 0.63% (n = 360,000);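 active = compounds giving at least 50% protection of heart cells from peroxide-induced death in the single-dose screen, raw or plate-pattern-corrected value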
V-ATPase pHluor = regulators of yeast V-ATPase proton pumping, primary screen, pHLuorin cytosolic pH fluorescence; S. cerevisiae; AID 504577, 2011; response, % at 10 µM; actives 0.37% (n = 350,000); in the data active = response mostly above about 7.3%, no sharp cut-off; inactive = mostly below about 5.4%; also: actives read high
CR mimetic SO = reduction of superoxide in aged yeast, primary screen, HTS; S. cerevisiae aged cells, superoxide DHE fluorescence; hits give low values; superoxide response (% of plate mean), % at 10 µM; actives 0.18% (n = 330,000); AID 2690, 2010;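 active = superoxide response under a set limit, about three screen SD below normal, cut at about 65% in these data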;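 also: yeast aged for seven days with compound at 30 °C before DHE staining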
MIN6 prolif-2 = inducers of beta-cell proliferation in MIN6, confirmation, MIN6 cells, mouse. shares compounds with MIN6 prolif-1. ATPlite luminescence, 48 h; cells kept in 0.2% serum; scaled between 0.2% and 10% serum. proliferation increase, % at 50 µM. 920 tested, under 10 active. AID 463095, 2010;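 active = proliferation increase above 40% at any of the four tested concentrations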
Hits are given with their value.

How did Cc1nc(N)c(C#N)c(-c2cccnc2)c1C do in these assays?
HSV replic up: inactive; MIN6 prolif-1: 9.6; p-CIP stab down: inactive; H9c2 protect: inactive; V-ATPase pHluor: inactive; CR mimetic SO: inactive; MIN6 prolif-2: inactive

What do the screens show for `CCCCCCCCCCCCCCCC(=O)OC[C@H](COP(=O)([O-])OCC[N+](C)(C)C)OC(=O)CCCCCCCCCCCCCCC`?
HSV replic up: inactive; MIN6 prolif-1: inactive; p-CIP stab down: inactive

How did Cc1cc2nsnc2c(S(=O)(=O)N2CCN(C)CC2)c1C do in these assays?
MIN6 prolif-1: inactive; p-CIP stab down: inactive; H9c2 protect: inactive; V-ATPase pHluor: inactive; CR mimetic SO: inactive

Results for COc1cc2ccccc2nn1 ?
HSV replic up: inactive; MIN6 prolif-1: inactive; p-CIP stab down: inactive; H9c2 protect: inactive; V-ATPase pHluor: inactive; CR mimetic SO: inactive

Results for C[C@@H]1C[C@@H]2OC(=O)[C@]3(C)[C@H]2[C@@H](OC3(C)O)[C@]2(C)C(=O)CC[C@H]12 (some centres not stated) ?
HSV replic up: inactive; MIN6 prolif-1: 11; p-CIP stab down: inactive; CR mimetic SO: inactive; MIN6 prolif-2: inactive

How did CC(NC(=O)OC(C)(C)C)C(=O)Oc1cc2oc(=O)cc(-c3ccccc3)c2cc1Cl (configuration not stated) do in these assays?
HSV replic up: inactive; MIN6 prolif-1: 5.9; p-CIP stab down: inactive; H9c2 protect: inactive; V-ATPase pHluor: inactive; CR mimetic SO: inactive; MIN6 prolif-2: inactive

How did O=C(OCc1nnc(-c2ccccc2)o1)c1cccc(-n2cnnn2)c1 do in these assays?
MIN6 prolif-1: 11.0; H9c2 protect: inactive; V-ATPase pHluor: inactive; CR mimetic SO: inactive; MIN6 prolif-2: inactive

Results for CCN1C(=O)[C@@H]2C(C(=O)c3cnccn3)=NN[C@@H]2C1=O ?
HSV replic up: inactive; MIN6 prolif-1: inactive; p-CIP stab down: inactive; H9c2 protect: inactive; V-ATPase pHluor: inactive; CR mimetic SO: inactive

What do the screens show for `NS(=O)(=O)c1ccc(NC(=S)NCc2ccccc2Cl)cc1`?
HSV replic up: inactive; MIN6 prolif-1: 5.3; p-CIP stab down: inactive; H9c2 protect: inactive; V-ATPase pHluor: inactive; CR mimetic SO: inactive; MIN6 prolif-2: inactive

Results for CCOC(=O)C1CCN(C(=O)COc2ccc(Br)cc2)CC1 ?
HSV replic up: inactive; MIN6 prolif-1: inactive; p-CIP stab down: inactive; H9c2 protect: inactive; V-ATPase pHluor: inactive; CR mimetic SO: inactive

Results for C=CCn1c(SCC(=O)Nc2cc(OC)c(NC(=O)c3ccco3)cc2OC)nnc1-c1ccncc1 ?
HSV replic up: inactive; MIN6 prolif-1: inactive; p-CIP stab down: inactive; H9c2 protect: inactive; V-ATPase pHluor: inactive; CR mimetic SO: inactive

How did CCC(=O)N1N=C(c2cccs2)CC1c1ccc(C)cc1 (configuration not stated) do in these assays?
MIN6 prolif-1: 7.8; p-CIP stab down: inactive; H9c2 protect: inactive; V-ATPase pHluor: inactive; CR mimetic SO: inactive; MIN6 prolif-2: inactive

Results for O=C(CN1C(=O)S/C(=C/c2cccs2)C1=O)N1CCCC1 ?
MIN6 prolif-1: 10.0; H9c2 protect: inactive; V-ATPase pHluor: inactive; CR mimetic SO: inactive; MIN6 prolif-2: inactive

What do the screens show for `COCCCn1c(SCC(=O)c2ccccc2)nc2ccccc2c1=O`?
HSV replic up: inactive; MIN6 prolif-1: inactive; p-CIP stab down: inactive; H9c2 protect: inactive; V-ATPase pHluor: inactive; CR mimetic SO: inactive

Results for Cc1[nH]c(-c2ccc3c(c2)OCO3)nc1C(=O)O ?
HSV replic up: inactive; MIN6 prolif-1: inactive; p-CIP stab down: inactive; H9c2 protect: inactive; V-ATPase pHluor: inactive; CR mimetic SO: inactive

Results for COc1ccc(-c2noc(COc3ccc4c(c3)OCO4)n2)cc1OC ?
HSV replic up: inactive; MIN6 prolif-1: 11; p-CIP stab down: inactive; H9c2 protect: inactive; V-ATPase pHluor: inactive; CR mimetic SO: inactive; MIN6 prolif-2: inactive

Results for Brc1cccc(-c2nnc(SCc3ccon3)n2-c2ccccc2)c1 ?
HSV replic up: inactive; MIN6 prolif-1: 12; p-CIP stab down: inactive; H9c2 protect: inactive; V-ATPase pHluor: inactive; CR mimetic SO: inactive; MIN6 prolif-2: inactive

Results for COc1ccc(C2(C(=O)NCc3ccco3)CCCC2)cc1OC ?
HSV replic up: inactive; MIN6 prolif-1: inactive; p-CIP stab down: inactive; H9c2 protect: inactive; V-ATPase pHluor: inactive; CR mimetic SO: inactive

What do the screens show for `Cc1csc2c(N3CCN(C(=O)c4ccc(C(C)(C)C)cc4)CC3)ncnc12`?
HSV replic up: inactive; MIN6 prolif-1: inactive; p-CIP stab down: inactive; H9c2 protect: inactive; V-ATPase pHluor: inactive; CR mimetic SO: inactive

How did CCN1CCN(C(=O)C2CCN(S(=O)(=O)c3ccc(SC)cc3)CC2)CC1 do in these assays?
MIN6 prolif-1: 16; p-CIP stab down: inactive; H9c2 protect: inactive; V-ATPase pHluor: inactive; CR mimetic SO: inactive; MIN6 prolif-2: inactive

How did CCOC(=O)c1c(N)sc(C(=O)OC)c1C do in these assays?
HSV replic up: inactive; MIN6 prolif-1: inactive; p-CIP stab down: inactive; H9c2 protect: inactive; V-ATPase pHluor: inactive; CR mimetic SO: inactive

How did CC1Cc2nc(SCC(=O)OCc3ccccc3)n(C)c(=O)c2S1 (configuration not stated) do in these assays?
HSV replic up: inactive; MIN6 prolif-1: 15; p-CIP stab down: inactive; H9c2 protect: inactive; V-ATPase pHluor: inactive; CR mimetic SO: inactive; MIN6 prolif-2: inactive

How did Cc1ccc(N2CCN(C(=O)c3ccccc3)CC2)c(C)c1 do in these assays?
HSV replic up: inactive; MIN6 prolif-1: inactive; p-CIP stab down: inactive; H9c2 protect: inactive; CR mimetic SO: inactive

Results for Cc1ccccc1OCC(=O)NC1CCCCCCC1 ?
MIN6 prolif-1: 6.0; p-CIP stab down: inactive; H9c2 protect: inactive; V-ATPase pHluor: inactive; CR mimetic SO: inactive; MIN6 prolif-2: inactive

How did O=C(CSc1nc(=O)n(CCCN2CCOCC2)c2c1CCC2)Nc1ccc(F)cc1F do in these assays?
MIN6 prolif-1: inactive; H9c2 protect: inactive; V-ATPase pHluor: inactive; CR mimetic SO: inactive

What do the screens show for `CCOC(=O)c1c(C)c2c(=O)[nH]cnc2n1-c1ccccc1`?
MIN6 prolif-1: 9.8; p-CIP stab down: inactive; H9c2 protect: inactive; V-ATPase pHluor: inactive; CR mimetic SO: inactive; MIN6 prolif-2: inactive

Results for CCN(CC(=O)Nc1c(F)cccc1F)C(=O)Cn1[nH]c(=O)c2ccccc2c1=O ?
MIN6 prolif-1: 11.3; H9c2 protect: 84.3; V-ATPase pHluor: inactive; CR mimetic SO: inactive; MIN6 prolif-2: inactive

What do the screens show for `CC1=C(c2ccccc2)C(=S)NC(C)(C)C1`?
HSV replic up: inactive; MIN6 prolif-1: 5.6; p-CIP stab down: inactive; H9c2 protect: inactive; V-ATPase pHluor: inactive; CR mimetic SO: inactive; MIN6 prolif-2: inactive

Results for CCC(=O)N=c1ccn(C2=Nc3ccccc3NC2=C(C#N)C#N)cc1 ?
HSV replic up: inactive; MIN6 prolif-1: inactive; p-CIP stab down: inactive; H9c2 protect: inactive; V-ATPase pHluor: inactive; CR mimetic SO: inactive

Source: PubChem (several laboratories)
